ssDAF-12 act = activators of S. stercoralis DAF-12 nuclear receptor; HEK293 ssDAF-12/GRIP1 lit1-tk-luc reporter, luminescence; % of 3 µM dafachronic acid response; activation, % at 6.8 µM; 1% of 370,000 active; AID 652126;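 active means activation above the mean over all tested compounds plus 3 SD, cut at about 0.9% in these data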
DAX1 inh-1 = blocks DAX1 repression of SF-1 activated StAR promoter. HEK293T StAR-luciferase reporter, SF-1/DAX-1 repression relief. inhibition, % at 6.8 µM. 1.1% of 370,000 active. AID 652010;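 active means inhibition above the mean over all tested compounds plus 3 SD, cut at about 3.6% in these data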;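 further: higher inhibition means more luminescence from relief of DAX-1 repression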
hcDAF-12 act = activators of H. contortus DAF-12 nuclear receptor; HEK293 hcDAF-12 lit1-tk-luc reporter, luminescence; 0% DMSO, 100% Δ7-dafachronic acid; activation, % at 6.8 µM; 1.4% of 370,000 active;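 active means activation above the mean of all tested compounds plus 3 SD, cut at about 5.5% in these data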
hgDAF-12 ag = activates the H. glycines DAF-12 receptor ligand-binding domain; HEK293 GAL4-hgDAF12 UAS-luciferase reporter, agonist luminescence; normalized to butyrate control; activation, % at 6.8 µM; 1.8% of 370,000 active;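 active means activation above a cutoff set at the mean of all screened compounds plus 3 SD, cut at about 10% in these data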
DAX1 inh-2 = NR0B1 (DAX1) inhibition; HEK293 Gal4-DAX1 luciferase reporter, luminescence; P51843; inhibition, % at 6.75 µM; AID 504766; 0.99% of 340,000 active;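 active means inhibition above the mean over all tested compounds plus 3 SD, cut at about 4.2% in these data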;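 further: inhibition shows as a rise in luminescence from relieved DAX1 repression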
Target sequence (P51843 207-470 limits assumed): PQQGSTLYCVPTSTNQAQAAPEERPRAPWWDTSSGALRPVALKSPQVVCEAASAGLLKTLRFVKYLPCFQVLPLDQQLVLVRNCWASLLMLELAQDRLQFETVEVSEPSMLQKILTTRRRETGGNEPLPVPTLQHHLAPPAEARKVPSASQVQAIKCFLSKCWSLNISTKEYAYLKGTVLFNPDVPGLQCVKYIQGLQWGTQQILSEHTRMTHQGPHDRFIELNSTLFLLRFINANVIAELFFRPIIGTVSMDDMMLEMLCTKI
LXRb hcDAF ctr = counter-screen for hcDAF-12 agonists: agonists of human LXR-beta; HEK293 Gal4-LXR tk-luc reporter, luminescence, 24 h; normalized: DMSO 0%, positive control 100%; AID 743027; activation, % at 6.8 µM; shares compounds with hcDAF-12 act; 3,400 tested, under 10 active;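 active means mean percent activation of the reporter above a cutoff set as the average over tested compounds plus their standard deviation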
Target sequence (P55055 whole entry, looked up, the tested form may be a part): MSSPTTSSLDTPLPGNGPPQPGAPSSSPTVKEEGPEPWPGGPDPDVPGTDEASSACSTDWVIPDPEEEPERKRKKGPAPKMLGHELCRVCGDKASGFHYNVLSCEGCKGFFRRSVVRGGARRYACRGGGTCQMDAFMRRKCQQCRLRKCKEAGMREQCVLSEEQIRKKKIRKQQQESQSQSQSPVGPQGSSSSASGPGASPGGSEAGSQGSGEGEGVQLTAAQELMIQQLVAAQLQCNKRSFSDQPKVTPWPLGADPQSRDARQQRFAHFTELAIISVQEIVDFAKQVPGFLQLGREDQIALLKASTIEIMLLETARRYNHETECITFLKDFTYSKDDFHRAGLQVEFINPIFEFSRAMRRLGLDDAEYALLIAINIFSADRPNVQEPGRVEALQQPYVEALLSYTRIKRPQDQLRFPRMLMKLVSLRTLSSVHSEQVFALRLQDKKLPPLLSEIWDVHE
hcDAF12 conf = hcDAF-12 agonism, confirmation assay. shares compounds with hcDAF-12 act. HEK293 hcDAF-12 lit1-tk-luc reporter, luminescence; % of Δ7-dafachronic acid response. activation, % at 6.8 µM. 61% of 3,400 active;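 active means mean activation across triplicate tests above the threshold derived from the earlier primary screen, cut at about 5.5% in these data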
Each line names hits and unclear results; the compound was inactive in the other large screens (follow-up assays come after a bar, where shown). Most compounds without a hit are left out; they make up all but 4.1% or so of the library.

C[C@H]1CN(c2ccc(Br)cc2)C(=O)[C@@H]1CC(=O)Nc1ccccc1	none
Cc1ccc(-n2nc3ccc(N)cc3n2)cc1	ssDAF-12 act 0.9, DAX1 inh-1 3.7, hcDAF-12 act 13 | LXRb hcDAF ctr inactive | hcDAF12 conf 6.7
CCCOc1ccc(OCCSc2ncccn2)cc1	hcDAF-12 act 6.8 | LXRb hcDAF ctr inactive | hcDAF12 conf inactive
Cc1noc(C)c1NC(=O)N(C)C[C@@H]1OCc2cnnn2CCCC(=O)N([C@@H](C)CO)C[C@@H]1C	none
c1ccc(-c2nnc3n2N=C(c2ccc4ccccc4c2)CS3)nc1	none (no result: DAX1 inh-2)
Cc1ccc(NC(=S)N2CCCC(CO)C2)c(C)c1 (stereo not drawn)	hcDAF-12 act 6.9, hgDAF-12 ag 11 | LXRb hcDAF ctr inactive | hcDAF12 conf inactive
Cc1cccc2nc(CSc3nc4ccccc4o3)cn12	none
O=C(NN=C1CCCCC1)c1ccccc1-n1cccc1	none
c1ccc(-c2csc(Nc3cccnc3)n2)nc1	none
Cc1ccc(-c2nc(N/N=C/c3ccncc3)c3ccccc3n2)cc1	ssDAF-12 act 1.1, hcDAF-12 act 15 | LXRb hcDAF ctr inactive | hcDAF12 conf 20
O=C1CC(c2ccco2)Sc2nc3ccccc3n21 (stereo not drawn)	ssDAF-12 act 2.8, hcDAF-12 act 9.8 | LXRb hcDAF ctr inactive | hcDAF12 conf 10
CCn1c(/C=C/c2c[nH]c3ccccc23)nc2ccccc2c1=O	ssDAF-12 act 1.4, hcDAF-12 act 8.6, hgDAF-12 ag 12, DAX1 inh-2 5.2 | LXRb hcDAF ctr inactive | hcDAF12 conf 7.8
COC(=O)N/N=C\C=C\c1ccc2c(c1)OCO2	none
CC(=O)c1ccc(NC(=O)c2ccn[nH]2)cc1	none
O=c1c2cc(Cl)ccc2nc(-c2ccccc2)n1O	none
COc1ccc(CNC(=O)Nc2nc(C(N)CCc3ccccc3)cs2)cc1 (stereo not drawn)	none (no result: DAX1 inh-2)
COc1ccc(N=CC2=C(O)c3ccccc3C2=O)c(OC)c1	ssDAF-12 act 1.6, hcDAF-12 act 12 | LXRb hcDAF ctr inactive | hcDAF12 conf 6.8
OC(c1ccc(-c2ccccc2)cc1)c1ncc(-c2ccc(F)cc2)[nH]1 (stereo not drawn)	none (no result: DAX1 inh-2)
COC(=O)CNC(=O)CN1C(=O)N(c2ccccc2)C(N(O)C(=O)Nc2ccccc2)C1(C)C (stereo not drawn)	none
Fc1ccc(-c2n[nH]c(=S)n2N=Cc2ccc(OCc3ccccc3)cc2)cc1	none (no result: DAX1 inh-2)
COc1ccc(NC(=O)COC(=O)c2c(NC(C)=O)sc(C)c2C)cc1	none
COc1ccc(-n2c(Cc3cc(=O)[nH]c(=O)[nH]3)nnc2SCC(=O)N2CCC(C)CC2)cc1	none
Cc1cnc(NC(=O)CCCc2nc3ccccc3s2)s1	ssDAF-12 act 5.3, hcDAF-12 act 10, hgDAF-12 ag 12 | LXRb hcDAF ctr inactive | hcDAF12 conf 6.9
O=C1Nc2ccccc2/C1=C/c1cnc(-c2ccccc2)[nH]1	ssDAF-12 act 1.2, hcDAF-12 act 9.7, DAX1 inh-2 4.7 | LXRb hcDAF ctr inactive | hcDAF12 conf 9.8
COc1ccc(Nc2nc(-c3c[nH]c4ccccc34)cs2)cc1	hcDAF-12 act 11 | LXRb hcDAF ctr inactive | hcDAF12 conf inactive
CN1C(=O)[C@@](O)(c2cn(C)c3ccccc23)c2cc(F)ccc21	none (no result: DAX1 inh-2)
O=C(c1ccccc1)C1Oc2ccccc2C2CC(c3cccs3)=NN12 (stereo not drawn)	hcDAF-12 act 8.3 | LXRb hcDAF ctr inactive | hcDAF12 conf inactive
O=C(COC(=O)c1ccc(F)c(S(=O)(=O)N2CCOCC2)c1)Nc1ccc(Cl)cn1	none
COc1ccccc1C(=O)N/C(N)=N/c1nc2ccccc2o1	ssDAF-12 act 1.1, hcDAF-12 act 7.0 | LXRb hcDAF ctr inactive | hcDAF12 conf 8.6
Cc1ccc(Cn2nnc3c2-c2ccccc2S(=O)(=O)N(C(C)(C)C)C3)cc1	none (no result: DAX1 inh-2)
CC(C)(C)C1CCc2c(sc3c2C(=O)NC(c2ccco2)N3)C1 (stereo not drawn)	hcDAF-12 act 7.5 | LXRb hcDAF ctr inactive | hcDAF12 conf inactive
CC(=O)n1nc(-c2ccccc2)cc1-c1ccccc1	ssDAF-12 act 1.6, hcDAF-12 act 14, hgDAF-12 ag 12, DAX1 inh-2 4.6 | LXRb hcDAF ctr inactive | hcDAF12 conf 16
CCOC(=O)c1cnc(-c2ccccc2)nc1N(C)C	hcDAF-12 act 11, hgDAF-12 ag 11 | LXRb hcDAF ctr inactive | hcDAF12 conf 9.4
Cn1cc(C(=O)Nc2ccccn2)c(=O)c2ccccc21	ssDAF-12 act 1.7, hcDAF-12 act 7.0 | LXRb hcDAF ctr inactive | hcDAF12 conf 12
O=C(O)C1(Nc2ccccc2Cl)CCCC1	none
Cc1ccc(CN2CCCCC(NC(=O)C(C)(C)C)C2=O)cc1 (stereo not drawn)	none (no result: DAX1 inh-2)
O=C(NCc1ccc(F)cc1)c1cc(C2CCCN(C(=O)c3ccc4c(c3)CCO4)C2)on1 (stereo not drawn)	none (no result: DAX1 inh-2)
Cc1ccc(-c2cc(C(=O)NN=Cc3ccc(-c4ccccc4)cc3)[nH]n2)cc1	none (no result: DAX1 inh-2)
OC(c1cccc(F)c1)c1ncc(-c2ccc(Oc3ccccc3)cc2)[nH]1 (stereo not drawn)	none (no result: DAX1 inh-2)
CC(C)(C)NC(=O)C(c1ccc(-c2ccccc2)cc1)n1c(=O)c(-c2ccccc2)nc2ccccc21 (stereo not drawn)	none (no result: DAX1 inh-2)
CCCCCC[C@H](CN(CCCC)S(C)(=O)=O)c1ccccc1	none (no result: DAX1 inh-2)
O=C(/C=C/c1ccco1)Nc1cc(Cl)ccc1C(=O)O	none
CCc1ccc(C2c3[nH]c4ccccc4c3CCN2C(=O)CNC(N)=O)cc1 (stereo not drawn)	none
Clc1ccc(/C=C/c2nc3ccccc3[nH]2)c(Cl)c1	ssDAF-12 act 1.2, hcDAF-12 act 12 | LXRb hcDAF ctr inactive | hcDAF12 conf 17
Cc1ccccc1NC(=S)NNC(=O)c1ccoc1C	none
Nc1cccc(CCc2nc3cc4ccccc4cc3[nH]2)c1	hcDAF-12 act 12, hgDAF-12 ag 12 | LXRb hcDAF ctr inactive | hcDAF12 conf 8.7
O=C(c1ccco1)N1CC2(CC(c3ccc(Cl)cc3)=NO2)CN1Cc1ccc(Br)cc1 (stereo not drawn)	none
CCOc1ccc(-n2nc3cc(C)c(N)cc3n2)cc1	ssDAF-12 act 1.8, hcDAF-12 act 7.5, hgDAF-12 ag 12 | LXRb hcDAF ctr inactive | hcDAF12 conf 8.8
COC(=O)[C@]1(C)CN(C(=O)OC(C)(C)C)C2=C1C(=O)C[C@@](C)(C(=O)OC(C)(C)C)C2	none (no result: DAX1 inh-2)
CC1CCCC(=NNc2ccc3ccccc3n2)C1 (stereo not drawn)	hcDAF-12 act 6.7 | LXRb hcDAF ctr inactive | hcDAF12 conf inactive
CN=c1scc(C)n1/N=C/c1ccc(O)cc1	none
CCOC(=O)COn1c(=O)c(-c2cc3ccccc3o2)[n+]([O-])c2ccccc21	ssDAF-12 act 1.0, hcDAF-12 act 9.3 | LXRb hcDAF ctr inactive | hcDAF12 conf 14
c1ccc2c(c1)ncc1cccn12	ssDAF-12 act 1.5, hcDAF-12 act 6.7 | LXRb hcDAF ctr inactive | hcDAF12 conf inactive

Screening results: PubChem, The Scripps Research Institute Molecular Screening Center
